Measured values: PubChem BioAssay
“And” between values parts separate entries of the source, which are not always exact repeats. Equal entries are not always repeated. Some structures have more than one record in an assay (separate samples or runs), and their calls can disagree. The source made the active and inactive calls.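 How the source made its calls, unless noted: active means thallium flux through the channel raised or lowered by more than 3 SD from vehicle-only wells, actives on both sides; inactive means the rest.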

Key:
[1] = Wnt pathway potentiators raising nuclear beta-catenin – imaging, WNT3A-conditioned medium, mouse C2C12, NPC library, primary screen (AID 1117326; in the data active means nuclear beta-catenin stimulation mostly above about 4.2%, no sharp cut-off; inactive means mostly below about 10%); conditions: stronger effect = higher value
[2] = stimulators of insulin release from INS-1E, primary screen, cell-based, 5 mM glucose, NPC library (AID 1117329;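 active means compound raises insulin release from rat beta cells at 5 mM glucose, no numeric limit stated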); conditions: rat INS-1E insulin secretion, at 10 µM, stronger effect = higher value
[3] = growth inhibition of GSK3B-pretreated HCT116 cells – cell-based, CellTiter-Glo, 0.2 to 20 µM (AID 1117336;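 active means compounds lowering colon cancer cell viability after pretreatment blocking the GSK3B kinase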); conditions: HCT116 viability after GSK3B inhibitor, at 20 µM, stronger effect = higher value
[4] = inhibition of endothelial tube formation, primary screen, imaging, VEGF stimulated, CD31 staining, tube area, NPC library (AID 1117340;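 active means compound that reduces growth-factor-driven endothelial tube area in a mixed cell culture, no cutoff stated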); conditions: VEGF-stimulated ADSC/ECFC co-culture, at 10 µM, stronger effect = higher value
[5] = GLP1 release stimulators, primary, NCI-H716, NPC library (AID 1117341;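 active means compound raises GLP1 secretion from the human gut endocrine cells, with no numeric limit stated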); conditions: NCI-H716 cells, at 10 µM, stronger effect = higher value
[6] = HCT116 colon cancer cell growth inhibition, primary screen, CellTiter-Glo luminescence, NPC library (AID 1117342;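 active means compounds that lower survival of HCT116 colon cancer cells in the luminescence readout, no numeric limit stated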); conditions: at 20 µM (top of the series)
[7] = reduced SW480 viability measured with CellTiter-Glo, NPC library, primary (AID 1117343;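 active means compounds that lower viability of the colon cancer cells in the luminescence readout, with no numeric limit stated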); conditions: CellTiter-Glo luminescence; at 20 µM (top of the series)
[8] = NPC library primary testing for decreased DLD-1 cell viability via CellTiter-Glo (AID 1117346;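 active means compounds that lower survival of DLD-1 colon cancer cells in the luminescence readout, no cutoff given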); conditions: DLD-1 viability, CellTiter-Glo luminescence; at 20 µM (top of the series)
[9] = molecular target: 6-phosphogluconate dehydrogenase, decarboxylating (Homo sapiens) (UniProt P52209); test: inhibition of human phosphogluconate dehydrogenase – biochemical, recombinant enzyme, NADPH absorbance, primary screen (AID 1159550;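 active means at least 20% inhibition of 6-phosphogluconate dehydrogenase activity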); conditions: recombinant 6PGD, NADPH absorbance 341 nm; at 10 µM; stronger effect = higher value
Chain of 6-phosphogluconate dehydrogenase, decarboxylating (Homo sapiens) (P52209 whole entry, looked up): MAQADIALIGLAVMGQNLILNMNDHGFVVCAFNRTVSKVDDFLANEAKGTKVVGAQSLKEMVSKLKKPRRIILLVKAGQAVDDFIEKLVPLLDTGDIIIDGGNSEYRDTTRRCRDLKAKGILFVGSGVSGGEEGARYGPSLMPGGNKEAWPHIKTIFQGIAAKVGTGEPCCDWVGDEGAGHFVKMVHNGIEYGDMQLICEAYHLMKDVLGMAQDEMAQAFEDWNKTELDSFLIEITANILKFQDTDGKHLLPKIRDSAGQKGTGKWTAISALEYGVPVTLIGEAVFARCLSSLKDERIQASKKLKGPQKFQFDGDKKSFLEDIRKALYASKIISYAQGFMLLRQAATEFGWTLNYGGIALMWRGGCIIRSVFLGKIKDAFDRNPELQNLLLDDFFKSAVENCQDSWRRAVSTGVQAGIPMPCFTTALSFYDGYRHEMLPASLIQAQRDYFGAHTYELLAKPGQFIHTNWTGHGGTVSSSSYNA

[10] = modulation of C. elegans fzo-1 (AID 1259413; call rule not given here;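 further: fzo-1 mutant C. elegans worms in liquid wells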); conditions: C. elegans fzo-1 modulator screen, mean read-out; stronger effect = higher value
[11] = EMT-state selective cytotoxicity in co-culture – imaging, PC-3E GFP, TEM4-18 mCherry, primary screen (AID 1345086;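 active means compounds killing one labelled cell type while sparing the other, by normalised counts and ratio limits, not self-fluorescent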;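 on all read-outs here: cells exposed to compound for 72 h before imaging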;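 on red/green cell ratio (normalised): normalised mesenchymal count divided by normalised epithelial count so high means epithelial killing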); conditions: PC-3E GFP / TEM4-18 mCherry co-culture, imaging cell counts, at 1 µM; for red/green cell ratio (normalised): actives lie on both sides, counts scaled to control wells, 1 = unselective
[12] = MELAS cybrid and Rieske KO viability enhancers – cell-based, MELAS cybrids, Rieske KO mouse fibroblasts, CellTiter-Glo, primary screen (AID 1508586;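 active means mean z-score across replicates of 1.96 or higher in either the MELAS or the Rieske mutant cell line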;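 further: z relative to plate mean and SD of compound and empty wells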); conditions: low glucose
[13] = molecular target: NAD(+) hydrolase SARM1 (Homo sapiens) (UniProt Q6SZW1); test: blocking NAD cleavage by SARM1 SAM-TIR – cell lysate, NAD-Glo luminescence (AID 1508614;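 active means compound whose remaining NAD level is above about 45 nM, limit read from the data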); conditions: SAM-TIR HEK293T lysate NADase, at 1 µM, stronger effect = higher value
Chain of NAD(+) hydrolase SARM1 (Homo sapiens) (Q6SZW1 whole entry, looked up, the tested form may be a part): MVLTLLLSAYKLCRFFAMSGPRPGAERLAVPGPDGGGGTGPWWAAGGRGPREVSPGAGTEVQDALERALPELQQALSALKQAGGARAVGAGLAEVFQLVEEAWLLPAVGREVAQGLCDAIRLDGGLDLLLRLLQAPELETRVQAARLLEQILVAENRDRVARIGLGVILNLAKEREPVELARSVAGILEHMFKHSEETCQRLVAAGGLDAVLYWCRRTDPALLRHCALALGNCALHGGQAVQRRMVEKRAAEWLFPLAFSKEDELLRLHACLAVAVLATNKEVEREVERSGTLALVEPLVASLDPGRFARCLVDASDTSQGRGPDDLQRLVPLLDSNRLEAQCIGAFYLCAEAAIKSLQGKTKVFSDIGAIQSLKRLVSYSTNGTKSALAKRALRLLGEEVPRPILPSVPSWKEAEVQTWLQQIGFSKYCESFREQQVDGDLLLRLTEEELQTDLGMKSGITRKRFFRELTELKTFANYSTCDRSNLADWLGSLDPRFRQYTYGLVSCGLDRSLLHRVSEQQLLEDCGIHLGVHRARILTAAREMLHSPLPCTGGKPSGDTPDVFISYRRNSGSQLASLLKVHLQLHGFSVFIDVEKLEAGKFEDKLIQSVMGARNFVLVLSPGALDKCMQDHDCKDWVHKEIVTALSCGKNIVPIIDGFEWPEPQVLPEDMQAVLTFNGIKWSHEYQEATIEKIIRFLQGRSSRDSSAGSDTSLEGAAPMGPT

[14] = molecular target: Mitogen-activated protein kinase 7 (Homo sapiens) (UniProt Q13164); test: Gal4-ERK5 driven luciferase induction – cell-based, HTS, primary screen (AID 1508626;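 active means luciferase signal above three times the same-plate solvent-only control wells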;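 further: luciferase driven by Gal4-ERK5 fusion binding five Gal4 sites before minimal TATA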); conditions: HeLa Gal4-ERK5 transactivation, 18 h, at 5 µM, stronger effect = higher value
Chain of Mitogen-activated protein kinase 7 (Homo sapiens) (Q13164 whole entry, looked up, the tested form may be a part): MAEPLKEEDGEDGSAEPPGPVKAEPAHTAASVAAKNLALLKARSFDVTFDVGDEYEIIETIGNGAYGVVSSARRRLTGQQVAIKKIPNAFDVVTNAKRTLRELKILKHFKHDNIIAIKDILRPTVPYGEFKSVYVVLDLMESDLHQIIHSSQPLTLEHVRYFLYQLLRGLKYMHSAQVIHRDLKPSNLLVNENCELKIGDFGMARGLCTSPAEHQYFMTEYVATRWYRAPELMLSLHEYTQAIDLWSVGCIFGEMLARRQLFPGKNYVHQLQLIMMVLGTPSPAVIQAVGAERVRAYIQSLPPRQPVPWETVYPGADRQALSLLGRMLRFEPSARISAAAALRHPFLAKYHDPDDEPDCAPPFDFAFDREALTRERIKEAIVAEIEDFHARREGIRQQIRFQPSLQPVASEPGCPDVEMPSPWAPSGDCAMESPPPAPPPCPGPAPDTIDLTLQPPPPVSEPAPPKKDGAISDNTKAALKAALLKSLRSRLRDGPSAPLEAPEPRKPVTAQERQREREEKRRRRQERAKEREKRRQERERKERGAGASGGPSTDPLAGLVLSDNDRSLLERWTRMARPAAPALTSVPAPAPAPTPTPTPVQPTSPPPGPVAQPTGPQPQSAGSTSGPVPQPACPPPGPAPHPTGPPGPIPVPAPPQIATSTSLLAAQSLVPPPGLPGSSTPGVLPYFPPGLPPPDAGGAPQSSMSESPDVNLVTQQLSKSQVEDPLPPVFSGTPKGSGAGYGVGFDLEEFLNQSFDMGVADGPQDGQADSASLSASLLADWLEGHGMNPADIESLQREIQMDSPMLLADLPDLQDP

F380Y = test: BK channel mutant inhibitors and activators – cell-based, U2OS BacMam, thallium flux, beta subunits, selectivity assay, profiling panel (AID 1259406); conditions: U2OS BacMam BK variants, at 30 µM;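 further: initial slope of Thallos dye fluorescence rise after thallium is added; log ratio against the mean of 0.3% DMSO vehicle wells on the same plate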
F380Y/beta1 = test: as above; conditions: U2OS BacMam BK variants, at 30 µM
F380Y/beta2Delta = test: as above; conditions: U2OS BacMam BK variants, at 30 µM
[15] = measured here: epithelial PC-3E GFP cell survival
[16] = measured here: mesenchymal TEM4-18 mCherry cell survival
[17] = MELAS cybrid survival, CellTiter-Glo 48 h, stronger effect = higher value
[18] = Rieske KO mouse fibroblast survival, CellTiter-Glo 72 h

In the case of `NNC(=O)c1ccncc1`, the nuclear beta-catenin stimulation ([1]; at 10 µM) is reported as -1.9% (inactive), the nuclear beta-catenin stimulation ([1]; stimulation, at 2 µM) is reported as -1.2% and the insulin secretion stimulation [2] is reported as -0.1% (inactive). For the same compound, the viability decrease [3] was -2.7% (inactive), the tube area decrease [4] was -10.4% (inactive) and the GLP1 secretion stimulation [5] was 0.3% (inactive). The inhibition of viability [6] was 9.9% (inactive), the viability decrease (inhibition) [7] was 10.1% (inactive) and the viability decrease (inhibition) [8] was 6.5% (inactive). For the same compound, the inhibition [9] was 6.29% (inactive), the mean signal [10] was 247 (inactive) and the red/green cell ratio (normalised) [11] was 1.18 (inactive). For the same compound, the normalised cell number [11, 15] was 1.01, the normalised cell number [11, 16] was 1.19 and the z-score [12, 17] was -0.127 (inactive) and -0.162 (inactive) and -0.645 (inactive). For the same compound, the z-score [12, 18] was 0.295 and -0.273 and 1.51, the remaining NAD [13] was 10 nM (inactive) and the luciferase signal [14] was 36 AU (inactive). For the same compound, the log fold change Tl+ flux (F380Y) was 0.00909 (inactive), the log fold change Tl+ flux (F380Y/beta1) was 0.0138 (inactive) and the log fold change Tl+ flux (F380Y/beta2Delta) was 0.00988 (inactive).

With `CCOC(=O)C1=C(C)NC(C)=C(C(=O)OC)C1c1cccc([N+](=O)[O-])c1` (configuration not stated) the nuclear beta-catenin stimulation ([1]; at 10 µM) was -0.1% (inactive), the nuclear beta-catenin stimulation ([1]; stimulation, at 2 µM) was 1.2% and the insulin secretion stimulation [2] was 2.2% (inactive). The viability decrease [3] was 58.2% (active), the tube area decrease [4] was 23.7% (inactive) and the GLP1 secretion stimulation [5] was -0.6% (inactive). The inhibition of viability [6] was 75.7% (active), the viability decrease (inhibition) [7] was 52.4% (active) and the viability decrease (inhibition) [8] was 40.9% (inactive). For the same compound, the inhibition [9] was 2.14% (inactive), the mean signal [10] was 230 (inactive) and the red/green cell ratio (normalised) [11] was 1.19 (inactive). For the same compound, the normalised cell number [11, 15] was 1.11, the normalised cell number [11, 16] was 1.31 and the z-score [12, 17] was -0.48 (inactive) and 1.38 (inactive) and -0.0841 (inactive). The z-score [12, 18] was 0.0141 and 0.8 and 0.442, the remaining NAD [13] was 10 nM (inactive) and the log fold change Tl+ flux (F380Y) was 0.00482 (inactive). For the same compound, the log fold change Tl+ flux (F380Y/beta1) was -0.0255 (inactive) and the log fold change Tl+ flux (F380Y/beta2Delta) was -0.0689 (inactive).

In the case of `NCCc1ccc(O)c(O)c1`, the nuclear beta-catenin stimulation ([1]; at 10 µM) is reported as 1.1% (inactive), the nuclear beta-catenin stimulation ([1]; stimulation, at 2 µM) is reported as 0.8% and the insulin secretion stimulation [2] is reported as -3% (inactive). For the same compound, the viability decrease [3] was 22.9% (inactive), the tube area decrease [4] was 37.7% (inactive) and the GLP1 secretion stimulation [5] was -0.9% (inactive). The inhibition of viability [6] was -9.7% (inactive), the viability decrease (inhibition) [7] was 79.9% (active) and the viability decrease (inhibition) [8] was 11.6% (inactive). For the same compound, the inhibition [9] was -4.79% (inactive), the mean signal [10] was 263 (inactive) and the red/green cell ratio (normalised) [11] was 1.02 (inactive) and 0.85 (inactive). The normalised cell number [11, 15] was 1.41 and 1.02, the normalised cell number [11, 16] was 1.44 and 0.87 and the z-score [12, 17] was -0.31 (inactive) and 0.319 (inactive). For the same compound, the z-score [12, 18] was 0.135 and -0.219, the remaining NAD [13] was 10 nM (inactive) and the luciferase signal [14] was 44 AU (inactive) and 204 AU (active). For the same compound, the log fold change Tl+ flux (F380Y) was 0.0174 (inactive), the log fold change Tl+ flux (F380Y/beta1) was 0.0356 (inactive) and the log fold change Tl+ flux (F380Y/beta2Delta) was 0.0459 (inactive).
